Laboratory results published in PubChem BioAssay AID1159580 (chemical genetic matrix, 2015).
Among all 5,500 compounds or so, about 2,000 (36%) were called active. About 18% were inconclusive and are not listed. Cut-off read from the data, not from the text of the source: active = normalized growth mostly below about 0.91 (no sharp cut-off); inconclusive = no clear call, values can overlap the other calls; inactive = mostly above about 0.92. This is one part of the list.

Test: chemical genetic growth profiling, strain panel (AID 1159580);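 note: tested at 20 µM; growth read once vehicle control cultures reached saturation at 30 °C; 1 = growth at the plate median or of vehicle wells; lower values mean less growth of the strain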
Conditions: growth OD

Measured: normalized growth

O=C(Cc1cccs1)NC1C(=O)N2C(C(=O)[O-])=C(C[n+]3ccccc3)CSC12 (stereo unspecified)
inactive: S. cerevisiae deletion strains, locus YJR075W, strain HOC1, hits give low values 1.01 | S. cerevisiae deletion strains, locus YKL009W, strain mrt4, hits give low values 0.989 | S. cerevisiae deletion strains, locus YKL068W, hits give low values 1.01 | S. cerevisiae deletion strains, locus YKL085W, strain MDH1 (second series), hits give low values 1 | S. cerevisiae deletion strains, locus YKL085W, strain MDH1, hits give low values 1 | S. cerevisiae deletion strains, locus YKL160W, strain elf1, hits give low values 1 | S. cerevisiae deletion strains, locus YKL190W, strain CNB1, hits give low values 1.01 | S. cerevisiae deletion strains, locus YKR001C, strain vps1, hits give low values 0.992 | S. cerevisiae deletion strains, locus YKR026C, strain gcn3, hits give low values 0.988 | S. cerevisiae deletion strains, locus YKR091W, strain srl3, hits give low values 0.985 | S. cerevisiae deletion strains, locus YLL001W, strain dnm1, hits give low values 0.979 | S. cerevisiae deletion strains, locus YLL026W, hits give low values 0.997 | S. cerevisiae deletion strains, locus YLL041C, strain sdh2, hits give low values 0.994 | S. cerevisiae deletion strains, locus YLR027C, strain aat2, hits give low values 0.989 | S. cerevisiae deletion strains, locus YLR039C, strain RIC1, hits give low values 1.01 | S. cerevisiae deletion strains, locus YLR058C, strain SHM2, hits give low values 0.99 | S. cerevisiae deletion strains, locus YLR102C, strain apc9, hits give low values 0.997 | S. cerevisiae deletion strains, locus YLR221C, strain rsa3, hits give low values 0.99 | S. cerevisiae deletion strains, locus YLR258W, strain gsy2, hits give low values 0.986 | S. cerevisiae deletion strains, locus YLR262C, strain YPT6 (second series), hits give low values 0.973 | S. cerevisiae deletion strains, locus YLR262C, strain YPT6, hits give low values 1.03 | S. cerevisiae deletion strains, locus YLR268W, strain sec22, hits give low values 0.979 | S. cerevisiae deletion strains, locus YLR320W, strain mms22, hits give low values 0.979 | S. cerevisiae deletion strains, locus YLR330W, strain CHS5, hits give low values 1.01 | S. cerevisiae deletion strains, locus YLR342W, strain FKS1 (second series), hits give low values 0.956 | S. cerevisiae deletion strains, locus YLR342W, strain FKS1, hits give low values 0.986 | S. cerevisiae deletion strains, locus YLR357W, strain rsc2, hits give low values 0.937 | S. cerevisiae deletion strains, locus YLR370C, strain arc18, hits give low values 0.989 | S. cerevisiae deletion strains, locus YLR371W, strain rom2, hits give low values 0.985 | S. cerevisiae deletion strains, locus YLR384C, strain iki3, hits give low values 0.974 | S. cerevisiae deletion strains, locus YLR418C, strain cdc73, hits give low values 0.949 | S. cerevisiae deletion strains, locus YML016C, strain PPZ1, hits give low values 0.999 | S. cerevisiae deletion strains, locus YML032C, strain rad52, hits give low values 0.973 | S. cerevisiae deletion strains, locus YML120C, strain ndi1, hits give low values 1 | S. cerevisiae deletion strains, locus YML124C, strain tub3, hits give low values 0.999 | S. cerevisiae deletion strains, locus YMR058W, strain fet3, hits give low values 0.984 | S. cerevisiae deletion strains, locus YMR078C, strain ctf18, hits give low values 0.999 | S. cerevisiae deletion strains, locus YMR125W, strain sto1, hits give low values 0.983 | S. cerevisiae deletion strains, locus YMR129W, hits give low values 1 | S. cerevisiae deletion strains, locus YMR205C, strain PFK2, hits give low values 0.978 | S. cerevisiae deletion strains, locus YMR223W, strain ubp8, hits give low values 0.982 | S. cerevisiae deletion strains, locus YMR231W, strain pep5, hits give low values 0.991 | S. cerevisiae deletion strains, locus YMR307W, strain GAS1, hits give low values 0.997 | S. cerevisiae deletion strains, locus YNL067W, strain RPL9B, hits give low values 1.02 | S. cerevisiae deletion strains, locus YNL071W, strain lat1, hits give low values 0.999 | S. cerevisiae deletion strains, locus YNL128W, strain TEP1, hits give low values 1.01 | S. cerevisiae deletion strains, locus YNL153C, strain GIM3, hits give low values 1.03 | S. cerevisiae deletion strains, locus YNL209W, strain ssb2, hits give low values 0.984 | S. cerevisiae deletion strains, locus YNL233W, strain BNI4, hits give low values 1.02 | S. cerevisiae deletion strains, locus YNL248C, strain rpa49, hits give low values 0.985 | S. cerevisiae deletion strains, locus YNL250W, strain rad50, hits give low values 0.972 | S. cerevisiae deletion strains, locus YNL271C, strain bni1, hits give low values 0.992 | S. cerevisiae deletion strains, locus YNL298W, strain CLA4, hits give low values 0.986 | S. cerevisiae deletion strains, locus YNL307C, strain MCK1, hits give low values 0.991 | S. cerevisiae deletion strains, locus YNL322C, strain KRE1 (second series), hits give low values 0.985 | S. cerevisiae deletion strains, locus YNL322C, strain KRE1, hits give low values 1 | S. cerevisiae deletion strains, locus YNR049C, strain mso1, hits give low values 0.975 | S. cerevisiae deletion strains, locus YNR052C, strain pop2, hits give low values 0.989 | S. cerevisiae deletion strains, locus YOL006C, strain TOP1, hits give low values 1.02 | S. cerevisiae deletion strains, locus YOL012C, strain htz1 0.724 | S. cerevisiae deletion strains, locus YOL147C, strain pex11, hits give low values 0.992 | S. cerevisiae deletion strains, locus YOR001W, strain rrp6, hits give low values 0.988 | S. cerevisiae deletion strains, locus YOR061W, strain CKA2, hits give low values 1 | S. cerevisiae deletion strains, locus YOR069W, strain VPS5, hits give low values 1 | S. cerevisiae deletion strains, locus YOR070C, strain gyp1, hits give low values 0.974 | S. cerevisiae deletion strains, locus YOR080W, strain dia2, hits give low values 0.971 | S. cerevisiae deletion strains, locus YOR083W, strain WHI5, hits give low values 0.974 | S. cerevisiae deletion strains, locus YOR106W, strain vam3, hits give low values 0.973 | S. cerevisiae deletion strains, locus YOR136W, strain idh2, hits give low values 0.998 | S. cerevisiae deletion strains, locus YOR144C, strain elg1, hits give low values 0.997 | S. cerevisiae deletion strains, locus YOR184W, strain ser1, hits give low values 0.983 | S. cerevisiae deletion strains, locus YOR265W, strain rbl2, hits give low values 1 | S. cerevisiae deletion strains, locus YOR270C, strain vph1, hits give low values 0.942 | S. cerevisiae deletion strains, locus YOR290C, strain snf2, hits give low values 0.991 | S. cerevisiae deletion strains, locus YOR316C, strain cot1, hits give low values 0.994 | S. cerevisiae deletion strains, locus YPL051W, strain arl3, hits give low values 0.983 | S. cerevisiae deletion strains, locus YPL055C, strain LGE1, hits give low values 1.03 | S. cerevisiae deletion strains, locus YPL078C, strain atp4, hits give low values 0.988 | S. cerevisiae deletion strains, locus YPL106C, strain sse1, hits give low values 0.939 | S. cerevisiae deletion strains, locus YPL240C, strain hsp82, hits give low values 0.992 | S. cerevisiae deletion strains, locus YPR119W, strain clb2, hits give low values 0.997 | S. cerevisiae deletion strains, locus YPR141C, strain kar3, hits give low values 1.01 | S. cerevisiae deletion strains, locus YPR163C, strain tif3, hits give low values 0.997 | S. cerevisiae deletion strains, locus YPR167C, strain met16, hits give low values 0.988 | S. cerevisiae deletion strains, strain wtn01, hits give low values 0.978 | S. cerevisiae strains, strain wild type, hits give low values 0.998
